# Experimental data reported in PubChem BioAssay AID1347417 (National Center for Advancing Translational Sciences (NCATS), 2020).
# Among all 120,000 compounds or so, about 5,300 (4.4%) were called active. A call without a number means that no potency is given here. Not shown: some 22% with an inconclusive outcome. The full list was thinned out, with actives kept by preference. Values without a mark were called inactive. Calls follow the shape of the dose curve; as a rule, active = well fitted inhibition curve with a large enough effect; inconclusive = small, poorly fitted or top-dose-only effect; inactive = no such curve, though single readings can be large or run the other way.
# Assay: qHTS Primary assay for Inhibitors of Plasmodium falciparum Dd2 growth in vitro; also: nearly all actives have a fitted effect of over 65% in size
# Conditions: P. falciparum Dd2 growth, SYBR Green, 72 h; series mostly up to 28.9 µM
# In short: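 Infected erythrocytes (Dd2, 0.3% parasitemia, 2.5% hematocrit final) are added to compound in RPMI-1640/Albumax II medium, grown 72 h at 37C in low oxygen, then lysed with saponin/Triton-X containing SYBR Green and read by fluorescence.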
# Potency is read from the fitted curve at half-maximal effect.
Structure (SMILES),Potency,"activity, negative = inhibition"
O=C1Nc2ccccc2CC12CCCN2Cc1ccccc1 (configuration not stated),10 µM (active),
CCC(CC)C(=O)N1CCC(N2CCCC(C(=O)NCc3ccccc3)C2)CC1 (configuration not stated),10 µM (active),
Cc1nn(-c2ccc(C(C)C)cc2)c(C)c1[C@@H]1C=C[C@@H](NC(=S)NCC(C)C)C1,12.6 µM (active),
CCOC(=O)c1c(C)oc2nc(C)nc(N(CC(C)C)CC(C)C)c12,10 µM (active),
O=C(CCc1conc1-c1ccccc1)NCc1ccco1,inactive,
CCN1c2cc(C(=O)Nc3ccc(SC)cc3)ccc2C(=O)N2CCCCCC21 (configuration not stated),inactive,
CN(C)C[C@@H]1CN(C)C[C@H]1NC(=O)c1cc2ccccc2[nH]1,inactive,
COc1cccc(-c2cc(C(=O)N3CCC(c4nn(C)c(=O)n4C(C)C)CC3)[nH]n2)c1,inactive,
Cc1ccc(CN2CCC(CNC(=O)c3cnn(-c4ccccc4Cl)c3C3CCN(C(=O)OC(C)(C)C)CC3)CC2)cc1,2.82 µM (active),
Fc1ccc(CNC2(Cc3cc(-c4ccc(F)cc4)on3)COC2)cc1,,19.8% [at 44.1 µM]
COc1ccc(-c2nc(C(C)C)nc3c2CCN([S+](=O)([O-])c2cccc(C(F)(F)F)c2)CC3)cc1,7.08 µM (active),
COc1ccc(CNC(=O)[C@@H]2Cc3cn(Cc4ccncc4)c4cccc(c34)[C@H](CC(C)C)N2)cc1,inactive,
Cn1nnnc1SCCCNCc1ccc(Cl)cc1,inactive,
N[C@H]1CCN2C(=O)c3cc(-c4ccc(F)cc4F)ccc3NC(=O)[C@H]12,inactive,
COc1cccc([C@H]2CN(c3cc(C)nc(N)n3)[C@@H]3C4CCN(CC4)[C@H]23)c1,11.2 µM (active),
COc1ccc2nc(C[C@@H]3C[C@@H](C(C)C)[C@H](CNC(=O)CC(C)(C)CC(=O)O)C=C3C)[nH]c2c1,inactive,
COc1cccc(NC(=O)c2cnc3n[nH]c(-c4ccc(OC)cc4C)c3n2)c1,inactive,
COc1cc(NC(=O)c2nc3ccccc3nc2C)cc(OC)c1OC,inactive,
COCC(=O)NC1CCN(c2ccc(C)cc2)C1=O (configuration not stated),inactive,
Cc1cc(CN(C)C(=O)C2C3C(=O)N(Cc4ccc(C)c(C)c4)C[C@@]34C=C[C@@H]2O4)no1 (some centres not stated),inactive,
Cc1ccc(S(=O)(=O)c2c(Nc3cccc(Cl)c3)sc(C(=O)c3ccc4c(c3)OCO4)c2N)cc1,7.94 µM (active),
O=C(c1cccc(Cl)c1)N1CCC2(CC1)NCc1ccccc1NC2=O,inactive,
CC1=C[C@@H](CNC(=O)CC2(CC(=O)O)CCCC2)[C@H](C(C)C)C[C@H]1Cc1nc2c(C)cccc2[nH]1,inactive,
O=C(Nc1ccccc1)N1CCc2nc(-c3ccccc3)nc(-c3ccc(Cl)cc3)c2C1,10 µM (active),
O=C(CSc1nc(=O)[nH]c2c1CCCC2)Nc1cc(C(F)(F)F)ccc1Cl,inactive,

Structure (SMILES),Potency,"activity, negative = inhibition"
Cc1cccc(-c2noc(CCC(=O)N[C@H]3CC[C@H]3NC3CCCC3)n2)c1,inactive,
CCC[S+](=O)([O-])NC1CCN(C(=O)N2CC3CC(C2)[C@H]2CCCC(=O)N2C3)CC1 (some centres not stated),inactive,
O=C(CCc1ccccc1)NCc1ccc2c(c1)CCN2C(=O)c1ccccc1,inactive,
CC(=O)N1CCN(Cc2cc(F)ccc2Cl)CC(O)C1 (configuration not stated),inactive,
O=C1COc2ccc(-c3cncnc3)nc2CN1Cc1ccc(F)cc1,inactive,
c1cncc(-c2cnc([C@@H]3COCCN3Cc3cnc4ccccc4c3)[nH]2)c1,inactive,
c1cc(-c2ccsc2)n2nc(C3CCCO3)nc2n1 (configuration not stated),inactive,
CN(CC(=O)N1CCCC(Cc2nncn2-c2ccccc2)C1)S(=O)(=O)c1cccs1 (configuration not stated),inactive,
COC[C@@H]1CN(S(=O)(=O)c2cccc(F)c2)C[C@H]1c1ccncc1,inactive,
CCOc1ccc(C(=O)Nc2ccc3nc4c(c(Nc5ccccc5OC)c3c2)CCCC4)cc1,11.2 µM (active),
C=CCNC(=O)CCc1c(CC)nn(-c2ccccc2)c1Oc1ccccc1OC,inactive,
Cc1ccc(C)c(Oc2c(C(F)(F)F)oc3c(CN4CCN(C)CC4)c(O)ccc3c2=O)c1,0.501 µM (active),
C=CCNC(=O)c1cn2c(n1)CN([S+](C)(=O)[O-])CC2,inactive,
CCOC(=O)c1c(C)[nH]c(C)c1S(=O)(=O)N(C)CC(=O)N1CCN(c2ccccc2)CC1,inactive,
COc1ccc(-c2cnc3n2CC(C(=O)NCCCN2CCCC2=O)CC3)cc1 (configuration not stated),inactive,
NC(=O)[C@H](CCC(=O)O)NC(=O)[C@@]1(O)C[C@@H](O)[C@H](O)[C@@H](NS(=O)(=O)c2cccc(C(F)(F)F)c2)C1,inactive,
Cc1ccc(-c2cn3c(n2)sc2cc(C(=O)NCCCc4ccccc4)ccc23)cc1,inactive,
COc1ccc(-c2nc3c(c(SCC(=O)Nc4ccc(C(=O)O)cc4)n2)Cc2ccccc2O3)cc1,inactive,
O=C(CCc1conc1-c1ccccc1F)NCc1cccc(C(F)(F)F)c1,inactive,
O=C1OCC2(CCN(Cc3ccc(F)c(Cl)c3)C2)N1Cc1ccccn1 (configuration not stated),inactive,
COC(=O)c1ccccc1NC(=O)c1ccc(COc2ccccc2Cl)o1,inactive,
CCN(CCCNC(=O)c1nnn2cc(-c3ccccc3)[nH]c(=O)c12)c1ccccc1,8.91 µM (active),
Cn1c(=O)n(C)c2cc(NS(=O)(=O)c3ccc(F)cc3)ccc21,inactive,
COc1cccc(-c2ccnc3nc(Cc4cc(F)cc(F)c4)nn23)c1,10 µM (active),
COc1cccc(-c2n[nH]c3c2C(c2cccc(O)c2)N(C)C3=O)c1 (configuration not stated),inactive,

Structure (SMILES),Potency,"activity, negative = inhibition"
Cc1ccc(S(=O)(=O)c2cn(Cc3ccccc3)c3cc(N4CCCC4)c(F)cc3c2=O)c(C)c1,12.6 µM (active),
O=C(O)c1ccc(CSc2nc3cccnc3n2Cc2cccc(F)c2)cc1,inactive,
CC(C)(Oc1nn(CCOc2ccccc2)c2ccccc12)C(=O)NCCCn1ccnc1,inactive,
Cc1c(Cl)cccc1NC(=O)C1CCCN(C(=O)c2cnn(-c3ccccc3)c2-n2cccc2)C1 (configuration not stated),inactive,
O=C1NCc2ccccc2CC12CCCN(CC1CCCCC1)C2 (configuration not stated),inactive,
COc1ccc(Cl)cc1NC(=O)c1sc2nc3c(cc2c1N)CN(C)CC3,inactive,
COc1ccc(Cl)cc1NC(=O)CSc1nc(=O)[nH]c2c1CCCC2,inactive,
COc1ccccc1CN1CC[C@H](CNC(C)=O)[C@H](N(C)C)C1,inactive,
c1cc(CN2CCCCCC2)cc(-c2nc(C3CCOC3)no2)c1 (configuration not stated),8.91 µM (active),
O=C1CCN(C(=O)CN2CCCCCC2)CCCC(c2nc(-c3ccccc3)no2)CCN1 (configuration not stated),inactive,
N#Cc1ccc(CC(=O)N2CC(CNc3cccnc3)C3(C2)CN(c2ccccc2)C3)cc1 (configuration not stated),inactive,
CCCS(=O)(=O)N1CCC2(CC1)C(OC)C(=O)N2CC1CC1 (configuration not stated),inactive,
Cc1ccc(CN2CCc3nc(C)nc(-c4ccc(O)cc4)c3C2)cc1,inactive,
Cc1ccc(NC(=O)CC2=C3CCCCC3NC2=O)cc1 (configuration not stated),inactive,
CCNc1ncc(CN2CCN(c3cccc(C(F)(F)F)c3)CC2)cn1,11.2 µM (active),
Cc1ccc(S(=O)(=O)N2CCCC(CCC(=O)NC3CCCCC3)C2)cc1 (configuration not stated),12.6 µM (active),
O=C1NCCCCCCN(Cc2ccncc2)[C@@H]2CN(C(=O)Nc3ccc4c(c3)OCCO4)CC[C@@H]12,inactive,
Cc1nn2c(c1-c1ccccc1N1CCCC1)N(C(=O)c1ccc(Oc3ccccc3)cc1)CCC2,inactive,
COCCOC1CN(C2CCN(C(=O)C3CCOCC3)CC2)C12CCCCC2 (configuration not stated),inactive,
NC(=O)c1ccc(OC2CCN(C(=O)CCc3ccccc3)C2)nc1 (configuration not stated),inactive,
Cc1cnc(C)c(N2CCN(C(=O)[C@H]3CC[C@@H](N)C3)CC2)n1,inactive,
NCC(=O)N1Cc2ccccc2CC2(CCCCN2CC2CCOCC2)C1 (configuration not stated),inactive,
Cc1nn2c(c1-c1ccccc1-c1ccccc1)N(C(=O)CN1CCOCC1)CCC2,inactive,
COCC(=O)NC1CCC12CCN(S(=O)(=O)c1c(C)noc1C)CC2 (configuration not stated),inactive,
Cn1ncc(N2CCC(C(=O)N3CC=C(c4ccccc4)CC3)C2)cc1=O (configuration not stated),inactive,

Structure (SMILES),Potency,"activity, negative = inhibition"
CCn1nccc1C(=O)N1CCn2nnc(CCC(=O)NCc3ccccc3)c2C1,inactive,
O=C(N[C@@H]1CN[C@H](CO)C1)c1ccncc1,inactive,
C[C@@H]1CN(C(=O)c2ccc(-c3ccn[nH]3)cc2)CC[C@@]1(O)C1CCOCC1,inactive,
Cc1ccc(C(=O)N2C[C@@H](Oc3cccnc3)C[C@H]2C(=O)N2CCOCC2)s1,inactive,
CN1CCN(Cc2ccc(Nc3ncc(-c4cccnc4)c4c3OCC4)cc2)CC1,10 µM (active),
O=C(NCCc1ccccc1)N1CCCCCC1CN1CCOCC1 (configuration not stated),7.94 µM (active),
O=C(c1ccc(C(F)(F)F)cc1)N1CCn2c(nn(-c3cccc(Cl)c3)c2=O)C1,inactive,
CCn1cc(S(=O)(=O)N2CC[C@H]3C(=O)NCCCCCCN(Cc4ccncc4)[C@@H]3C2)cn1,inactive,
COc1ccc(-c2cc(N3CCCN(C(=O)c4ccc(OC)cc4C)CC3)n[nH]2)cc1,inactive,
CCn1cc(CN2CCC(N3CC(OCC4CC4)C34CCCCC4)CC2)cn1 (configuration not stated),1.41 µM (active),
CN(C)c1ccc2ncc(Nc3ccccc3F)n2n1,inactive,
CCn1cc(C(=O)N2CCN(c3cc(Cl)ccc3C)CC2)c(=O)c2cc(S(=O)(=O)N3CCCC3)ccc21,inactive,
COc1ccc(-c2cc3c(nc2-c2ccccc2)nc(C(=O)NCCN(C)C)n3C)cc1OC,3.98 µM (active),
CC#CCn1cc2c3c(cccc31)[C@H](CC(C)C)N[C@H](C(=O)NCc1ccccc1OC)C2,inactive,
Cc1noc(C)c1-c1cc2cc(CNC3CCOCC3)oc2c(NC2CCN(C)CC2)n1,inactive,
Cc1ccccc1OCCSc1nc2ccc(NC(=O)c3ccco3)cc2s1,2.24 µM (active),
Cc1ccc(OCCSc2nc3ccc(NC(=O)COc4ccc(C)cc4)cc3s2)cc1,inactive,
CCOc1ccc(CCNc2nc(-c3ccccc3)no2)cc1,inactive,
O=C(Nc1ccc(F)cc1F)N1CCC2(CC1)SCC(=O)N2c1ccc(Cl)cc1,inactive,
Cc1ccc(NC(=O)Nc2ccc(C)n(CC(=O)NCCN3CCCC3)c2=O)cc1,inactive,
CCOc1ccccc1NC(=O)Cn1nnc(C(=O)Nc2ccc(C)c(C)c2)c1N,inactive,
Cc1ccc(Oc2c(C(F)(F)F)oc3c(CN4CCCCC4)c(O)ccc3c2=O)cc1,3.55 µM (active),
